The panel holds about 79,000 compounds, 15% with a hit somewhere; the sample as a whole holds those more often. A number with no mark means an inactive call. Active and inactive are the calls of the source. Cut-off read from the data, not from the text of the source: active = growth inhibition above about 70%; inactive = the rest.
How the values were obtained:
[1] = NCI Yeast Anticancer Drug Screen. Data for the rad50 strain (AID 155);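 note: 0% = growth of vehicle-only cultures of the same strain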; settings: S. cerevisiae rad50 strain growth inhibition, active compounds read high
Outline: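 A DNA repair-deficient yeast mutant serves as the test organism; compound-induced growth inhibition is calculated against vehicle-treated cells.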

[2] = NCI Yeast Anticancer Drug Screen. Data for the mec2-1 strain (AID 157); settings: S. cerevisiae mec2-1 strain, active compounds read high
Outline: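 Yeast mec2-1 mutant treated with compound. Readout: growth inhibition vs vehicle controls.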

[3] = NCI Yeast Anticancer Drug Screen. Data for the sgs1 mgt1 strain (AID 161);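 note: 0% = growth of cultures given vehicle only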; settings: S. cerevisiae sgs1 mgt1 strain, active compounds read high
Outline: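 Test agents were incubated with a DNA-repair-mutant yeast strain. Growth was then read and compared against vehicle-treated controls.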

[4] = NCI Yeast Anticancer Drug Screen. Data for the cln2 rad14 strain (AID 165);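 note: 0% = growth equal to vehicle treated cultures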; settings: S. cerevisiae cln2 rad14 strain, active compounds read high
Outline: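 cln2 rad14 yeast strain; compound exposure; growth inhibition read vs vehicle controls.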

[5] = NCI Yeast Anticancer Drug Screen. Data for the bub3 strain (AID 167); settings: S. cerevisiae bub3 mutant strain, active compounds read high
Outline: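 Inhibition values come from growth of compound-treated mutant yeast normalised to vehicle-treated controls.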

[6] = NCI Yeast Anticancer Drug Screen. Data for the mlh1 rad18 strain (AID 175); settings: S. cerevisiae mlh1 rad18 strain growth inhibition, active compounds read high
Outline: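 Yeast w/ defined DNA-repair lesions; compound exposure; growth vs vehicle controls → % inhibition.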

[7] = at 5.0 µM (retest, dose inferred, filed as 0.5)
[8] = at 50.0 µM (retest, dose inferred, filed as 5.0)

| Structure (SMILES) | growth inhibition [1, 7] [%] | growth inhibition [1, 8] | growth inhibition ([1]; at 50.0 µM) | growth inhibition [2, 7] [%] | growth inhibition [2, 8] | growth inhibition ([2]; at 50.0 µM) | growth inhibition [3, 7] | growth inhibition [3, 8] | growth inhibition ([3]; at 50.0 µM) | growth inhibition [4, 7] | growth inhibition [4, 8] | growth inhibition ([4]; at 50.0 µM) | growth inhibition [5, 7] | growth inhibition [5, 8] | growth inhibition ([5]; at 50.0 µM) | growth inhibition [6, 7] [%] | growth inhibition [6, 8] | growth inhibition ([6]; at 50.0 µM) |
| --- | --- | --- | --- | --- | --- | --- | --- | --- | --- | --- | --- | --- | --- | --- | --- | --- | --- | --- |
| CCCCCCCCN1CCN(CCCCCCCC)C2CCCCC21 (centres undefined) (tested in a mixture with another compound) | 12 | 95% (active) | 67.2% | 4 | 96% (active) | 44.1% | 25% | 94% (active) | 70.2% (active) | 8% | 71% (active) | 56% | 20% | 99% (active) | 71.5% (active) | 18 | 96% (active) | 77% (active) |
| O=[N+]([O-])O.[In] | 9 | 49% | 11.6% | 17 | 53% | 44.2% | 6% | 43% | 50.3% | 3% | 22% | -24.1% | 11% | 58% | -1.85% | 13 | 55% | 65.3% |
| CC[CH2][Pb]([CH2]CC)([CH2]CC)[O]C(C)=O | 54 | 79% (active) | 91% (active) | 50 | 75% (active) | 92.7% (active) | 100% (active) | 100% (active) | 93.8% (active) | 73% (active) | 100% (active) | 91.3% (active) | 99% (active) | 100% (active) | 90.6% (active) | 49 | 67% | 91.3% (active) |
| O=[N+]([O-])c1c[c]([Hg][Cl])c(O)[c]([Hg][Cl])c1 | 44 | 99% (active) | 88.7% (active) | 52 | 99% (active) | 92.4% (active) | 100% (active) | 78% (active) | 92.4% (active) | 94% (active) | 97% (active) | 91% (active) | 99% (active) | 91% (active) | 90.1% (active) | 41 | 99% (active) | 89.2% (active) |
| COC12C(COC(N)=O)C3=C(C(=O)C(C)=C(N)C3=O)N1CC1C2N1C (centres undefined) | 10 | 74% (active) | 43.6% | 16 | 84% (active) | 44.6% | 16% | 77% (active) | 55.7% | 1% | 77% (active) | 38.4% | 5% | 55% | 31% | 34 | 92% (active) | 75.8% (active) |
| COc1cc(C(CC(=O)N(CCCl)CCCl)c2ccc3c(c2)OCO3)cc(OC)c1OC (centres undefined) | 3 | 0% | 6.9% | 0 | -2% | 10.1% | 13% | 2% | 20.8% | 0% | -15% | 25.5% | 2% | -2% | -2.7% | -2 | 0% | 46.1% |
| C1=CC2CCC[N-]C2N1.C1=CC2CCC[N-]C2N1.[I][Pt+2][I] (centres undefined) | 4 | 99% (active) | 99% (active) | 9 | 99% (active) | 99.5% (active) | 10% | 99% (active) | 34.5% | 21% | 99% (active) | 98.2% (active) | 6% | 99% (active) | 99% (active) | 23 | 99% (active) | 98.8% (active) |
| O=C(N/N=C(/CCN1CCCC1)CC(c1ccccc1)c1c(O)c2ccccc2oc1=O)c1ccncc1 (centres undefined) | 15 | 15% | 83.3% (active) | -4 | -4% | 80% (active) | -1% | -1% | 85.1% (active) | -1% | -1% | 82.3% (active) | 0% | 0% | 81.3% (active) | 14 | 14% | 81.2% (active) |
| O=[As]c1ccc(O)c(O)c1 (centres undefined) | 11 | 99% (active) | 97% (active) | -4 | 100% (active) | 99.4% (active) | -4% | 99% (active) | 99.5% (active) | -9% | 99% (active) | 98.8% (active) | 22% | 99% (active) | 99.2% (active) | 6 | 99% (active) | 99.3% (active) |
| CC1=NNC(=O)C1(Br)Br | -2 | 21% | 8.7% | -3 | 9% | 11.9% | 2% | 16% | 14.2% | 13% | 31% | 69.6% | 1% | 75% (active) | 43.1% | -13 | -2% | -23.8% |
| [N-]=[N+]=Nc1c([N+](=O)[O-])c(=O)n2c3c(cccc13)CCC2 | 46 | 98% (active) | 85.5% (active) | 26 | 99% (active) | 88.8% (active) | 28% | 99% (active) | 92.8% (active) | 18% | 84% (active) | 90.6% (active) | 37% | 99% (active) | 90.5% (active) | 40 | 98% (active) | 90.2% (active) |
| NC(=O)Nc1ccc([As](Sc2ccccc2C(=O)O)Sc2ccccc2C(=O)O)cc1 | -1 | 14% | 15.9% | -3 | -1% | 4.75% | -3% | 10% | 17.3% | -8% | 24% | 28.9% | -8% | 26% | -7.1% | -4 | 8% | 20.1% |
| [C-]#[O+].[C-]#[O+].[Mo].c1ccc([PH+](CC[PH+](c2ccccc2)c2ccccc2)c2ccccc2)cc1.c1ccc([PH+](CC[PH+](c2ccccc2)c2ccccc2)c2ccccc2)cc1 | 0 | 65% | 2% | 2 | 52% | 59.3% | -1% | 41% | 1.3% | -2% | 71% (active) | 2.55% | 0% | 76% (active) | -1.85% | 4 | 80% (active) | -0.8% |

Source: PubChem BioAssay (NCI)
